# Data as given in PubChem BioAssay AID2384 (Southern Research Specialized Biocontainment Screening …, 2010).
# Among all 2,300 compounds or so, about 1,100 (48%) were called active. The set was probably picked from earlier hits. Some of the results follow. Entries with a potency or affinity are not part of this list. Values without a mark were called inactive. The rule behind the calls is not given here.
# Assay: S. typhi counter-screen signal inhibition – fluorescence, 4 h, counter-screen for PhoP regulon inhibitor project, dose response (AID 2384)
# Settings: S. typhi GFP reporter counter-screen; series mostly up to 150 µM; inhibition: at the top concentration
row,Structure (SMILES),inhibition [%]
1,CC1Cc2ccccc2N1C(=O)CN1C(=O)C(=O)N(Cc2ccccc2)C1=O (configuration not stated),-9.75
2,Cc1c(/C=N/NC(=O)c2sc3ccccc3c2Cl)cnn1C,10.8
3,Cc1c(/C=N/NC(=O)c2ccc3c(c2)OCO3)cnn1C,12.9
4,N#CC1=C2N=C(N)c3ccccc3N2C2=C(C(=O)CCC2)C1c1cccc(Cl)c1 (configuration not stated),-19.9
5,CC(C(=O)c1ccc2ccccc2c1)N1CCCCC1 (configuration not stated),36.4
6,c1ccc2oc(-c3ccc(Nc4nc(N5CCCCC5)nc(N5CCOCC5)n4)cc3)nc2c1,8.13
7,CCOc1ccccc1NC1=NC2CS(=O)(=O)CC2S1 (configuration not stated),-10.3
8,CC(C)c1cc(C(=O)Nc2ccc3c(c2)OCO3)no1,9.74
9,CCOC(=O)c1sc(N)c(C(=O)OC)c1C,-13.7
10,S=C1SCN(Cc2cccnc2)CN1Cc1cccnc1,25
11,CC(OC(=O)Cc1coc2cc3c(cc12)CCC3)C(=O)NCc1ccc2c(c1)OCO2 (configuration not stated),5.64
12,Cc1ccc(NC(=O)CN(C)C(=O)Cn2ccsc2=N)cc1,27.2
13,O=C(NC(C(=O)c1ccccc1)n1c(=O)cc[nH]c1=S)c1ccccc1 (configuration not stated),16.6
14,CCSc1nc(C)cc(C)c1S(=O)(=O)c1ccccc1C,1.56
15,CCN(CC)CCSc1nnc2c3ccccc3n(Cc3ccccc3)c2n1,16.3
16,O=C1SC(c2ccccc2)=C/C1=C\N1CCCCC1,31.5
17,Cc1cc(C)n(-c2nc3ccccc3nc2N2CCN(C(=O)c3ccc(F)cc3)CC2)n1,10.4
18,O=C(CCNS(=O)(=O)c1cccc2nonc12)N1CCN(c2cccc(Cl)c2)CC1,-12.9
19,Cc1c(C=O)c2ccccn2c1C(=O)c1ccccc1,0.47
20,CCCCC(=O)Nc1ccc2c(c1)C(=O)NC2=O,-15.3
21,CCOC(=O)COc1cccc2c(=O)n(CC(=O)N3CCCCC3)ccc12,3.71
22,COc1cccc(-c2cc(C(=O)O)[nH]n2)c1,-27.4
23,COc1nc(N(C#N)CC(N)=O)nc(N2CCCC2)n1,-14.2
24,CCOC(=O)c1c(CSC(=N)N)n(C)c2cc(Br)c(OC(C)=O)cc12,38.3

row,Structure (SMILES),inhibition [%]
1,COc1ccc(CSCCN)cc1Cl,38
2,CCCCOc1ccc(CN=C(N)N)cc1Cl,23.5
3,COC(=O)c1cc(CSC(=N)N)ccc1OCCC(C)C,3.72
4,CCOC(=O)c1cccc(NC(=O)c2cccs2)c1,-4.52
5,Cn1cnc2cc(NC(=O)c3cccs3)ccc21,28.9
6,CCN(CC)CCNc1nc(-c2ccc(OC)cc2)c(-c2ccc(OC)cc2)s1,27.2
7,COc1ccc(CC(=O)N(Cc2cc3cc(OC)ccc3[nH]c2=O)C(C)C)cc1,17.3
8,CC(=O)c1cccc(NC(=O)CCC2CCCC2)c1,27.3
9,CCC(=O)Nc1nnc(-c2ccco2)o1,8.68
10,Cc1cc(=O)n(CC(C)C)c(O)c1C#N,-31.6
11,S=C1NCN(C2CCCCC2)CN1c1ccccc1,9.4
12,CCc1nccc2c1[nH]c1ccccc12,-35.1
13,C=CCOc1ccc(-c2n[nH]c(=S)o2)cc1,18.3
14,O=C1c2ccccc2C2=Nc3ccccc3SC(c3ccccc3F)C12 (configuration not stated),12.1
15,COc1ccc(NC2=Nc3ccccc3CC2)cc1,12.3
16,Cc1cccc(NS(=O)(=O)c2ccc3c(c2)OCCO3)c1,1.33
17,c1ccc(CNc2nc(-c3ccccn3)nc3ccccc23)cc1,12
18,Cc1ccc(Cn2c(=N)c(C(=O)NCc3ccco3)cc3c(=O)n4ccccc4nc32)cc1,12
19,CN(CCO)CC(O)Cn1cnc2c1c(=O)n(C)c(=O)n2C (configuration not stated) (tested in a mixture with another compound),23.2
20,COc1ccc(N2CCN(C(=O)c3cc4c(s3)-c3ccccc3S(=O)(=O)C4)CC2)cc1,-5.98
21,c1ccc(-c2nnc(-c3c[nH]c4ccccc34)nc2-c2ccccc2)cc1,3.86
22,O=c1oc2ccccc2c(O)c1C(c1ccccn1)c1c(O)c2ccccc2oc1=O,-5.58
23,CC(C)(C)n1nc2c(c1NC(=O)Cc1cccs1)CSC2,4.74
24,COC(=O)c1ccc(S(=O)(=O)N2CCC(c3nc4ccccc4o3)CC2)cc1,-17.6

row,Structure (SMILES),inhibition [%]
1,CN(C)CCCN(C(=O)c1cc2cc([N+](=O)[O-])ccc2s1)c1nc2cc3c(cc2s1)OCCO3,-3.58
2,CCCCN(C)C(=O)c1ccc(S(=O)(=O)N2CCOCC2)cc1,-3.07
3,O=C(NCc1cccnc1)C1c2ccccc2C(=O)N1Cc1ccccc1 (configuration not stated),-11.2
4,CCOC(=O)c1c(C)sc2c1N(C(C)=O)c1cc(Cl)ccc1S2,4.79
5,NC(=O)c1c(NC(=O)CSc2nc(N)cc(=O)[nH]2)sc2c1CCCC2,5.04
6,O=C(CC(=O)NCc1ccccc1)NCc1ccccc1,-7.97
7,CCOc1ccc(NC(=O)CN(C)C(=O)c2ccccc2CCc2ccccc2)cc1OCC,1.33
8,CCOCCCNC(=O)CN1CCN(Cc2ccccc2C)C1=O,-28.5
9,COC(=O)C1C(=O)C2=C(CC1C)Nc1ccccc1NC2c1ccc(C)s1 (configuration not stated),-6.97
10,CCc1nn(CCCN2CCN(c3cccc(Cl)c3)CC2)c(=O)n1CCOc1ccccc1,35
11,Cc1nn(Cc2ccccc2Cl)c2sc(C(=O)Nc3ccccc3N3CCOCC3)cc12,-13.9
12,CN1C(=O)C2(Nc3ccccc3-c3nc4ccccc4n32)c2ccccc21 (configuration not stated),15
13,Oc1c(Br)cc(Br)cc1CNc1ccccn1,20.5
14,CC(C)N=C1NN=C(c2ccc(F)cc2)CS1,-1.84
15,Cc1c(O)cccc1C(=O)N[C@@H](CSc1ccccc1)[C@H](O)CN1C[C@H]2CCCC[C@H]2C[C@H]1C(=O)NC(C)(C)C,25.7
16,COc1ccc(OCC(=O)Nc2ccc3c(c2)nc(CCN2CCC(C)CC2)n3C)cc1,-8.27
17,Cn1c(CN2CCCCC2)nc2cc(NS(=O)(=O)c3ccc(Cl)cc3)ccc21,29.6
18,O=C(Nc1ccccc1)C1=C(O)CC(c2ccc(Cl)cc2)N2CCN=C12 (configuration not stated),-11
19,O=c1c2cnn(-c3ccccc3)c2ncn1CCc1ccccc1,12.7
20,COc1ccccc1NC(=O)Cn1nc(-c2ccncc2)nc1SCC(=O)NC1CCCC1,11.8
21,O=C(NC(=O)c1ccccc1)OCC1CCCN2CCCCC12 (configuration not stated),-11.2
22,C=CCn1c(C)c(C(C)=O)c(SC)nc1=S,5.5
23,Nc1nonc1C(=O)NCCN=Cc1cc(Cc2ccccc2)cc(Br)c1O,26
24,CCN(CC)Cc1c(C(=O)N/N=C/c2cccs2)nnn1-c1nonc1N,19.4
